Screening results as filed in PubChem.
Rows were chosen to be rich in hits. Some 2.2% of all compounds tested hit in one or more screens of this group.
C8 TRAIL sens: sensitizes caspase-8 expressing cells to TRAIL. inhibition (viability loss, TRAIL sensitization), % at 10 µM. NB7+C8 cells + TRAIL, ATPlite viability luminescence. hit rate 1% among 360,000;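 active = compounds causing at least 50% loss of cell viability in the single-dose screen, relative to plate controls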
KKLEB tox: reduces viability of KKLEB cystic fibrosis airway cells; activity change (cytotoxicity), % at 5 µM; hit rate 0.36% among 360,000; KKLEB CF airway cells viability, ATPlite luminescence, overnight; active compounds read low; cells stimulated with P. aeruginosa culture filtrate;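 active = corrected activity change at or below -50% at 5 µM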
PPC-1+TRAIL kill: kills PPC-1 cancer cells in the presence of TRAIL. PPC-1 cells + TRAIL, ATPLite viability luminescence. hit rate 0.41% among 220,000. cell killing (% activity), % at 4 µM or 5 µM;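 active = cell killing above 50% in the first pass at 4 µM, then a duplicate retest at 5 µM averaging 50% or more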
HIF-2a block: blocks HIF-2a reporter activity; inhibition, % at 18.8 µM; 786-0 RCC cells HIF-2a reporter, luciferase luminescence, overnight; AID 624352; hit rate 0.72% among 360,000;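 active = inhibition of the luminescence signal of 40% or more relative to plate controls, in a single-dose primary screen at 18.75 µM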
iPSC survival up: hiPSC single-cell survival enhancement. AID 602274. survival enhancement, % at 20 µM. hit rate 0.044% among 360,000. ATPlite luminescence; 100% = ROCK inhibitor wells, 0% = DMSO; in the data active = survival enhancement above about 18%;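 also: cells exposed to compounds for 16 hours before the ATP read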
CF NFkB block: inhibitors of cystic fibrosis induced NF-kB; inhibition, % at 5 µM; KKLEB NF-kB-GFP reporter, PAF-induced, GFP fluorescence overnight; hit rate 0.86% among 360,000; AID 588850;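 active = at least 50% inhibition at 5 µM, scaled per plate between neutral and stimulator controls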;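 also: PAF is a Pseudomonas aeruginosa culture filtrate used as stimulus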
Mdm2 MdmX conf: Mdm2/MdmX (human) interaction inhibition, confirmed. shares compounds with HIF-2a block. SaOS-2 split-luciferase Mdm2/MdmX complementation, luminescence. inhibition, % at 8 µM. hit rate 99% among 740;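 active = mean inhibition of the luminescence signal across two replicates at or above 26 percent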
HIF-2a conf: confirmation of HIF-2a inhibitors. shares compounds with HIF-2a block. 786-0 RCC cells, HIF-2a luciferase reporter luminescence, overnight. inhibition, % at 18.8 µM. hit rate 56% among 1,800. AID 651580;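 active = mean inhibition across four replicates of at least 40 percent at the single tested concentration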
HIF-1a counter: HIF-1a inhibition counter-screen for HIF-2a hits; shares compounds with HIF-2a block; MiaPaCa-2 HIF-1a luciferase reporter, desferoxamine, overnight; inhibition, % at 18.8 µM; hit rate 72% among 1,800; AID 651589;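 active = mean inhibition of the reporter signal across four replicates at the single tested dose of 50% or more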
Each line names hits and unclear results; the compound was inactive in the other large screens (follow-up assays come after a bar, where shown); ! = a repeat was not active.

CCCC(=O)NC(c1ccc(OC)cc1)c1ccc2cccnc2c1O (configuration not stated)	none | Mdm2 MdmX conf 85.7
CC(C(=O)Nc1nccs1)N1C(=O)c2ccccc2S1(=O)=O (configuration not stated)	none (no result: PPC-1+TRAIL kill)
COc1cc(NC(=O)c2cccc3c2C(=O)N(C2CCCCC2)C3)cc(OC)c1OC	none (no result: PPC-1+TRAIL kill)
NC(=O)C1=C(c2ccccc2)c2ccccc2C1=O	HIF-2a block 51 (no result: PPC-1+TRAIL kill) | HIF-2a conf inactive | HIF-1a counter inactive
Cc1cccc(-n2c(SCC(=O)N3CCC(C(=O)O)CC3)nc3ccccc3c2=O)c1C	none (no result: PPC-1+TRAIL kill)
COc1ccc2c(c1)-c1c(ssc1=S)C(C)(C)N2	CF NFkB block 81.1 | Mdm2 MdmX conf 95.0
COCCn1c(C)cc(/C=C2/SC(=O)N(CC(=O)N3CCCC3)C2=O)c1C	none (no result: PPC-1+TRAIL kill)
O=C(NC1=C(NC2CCS(=O)(=O)C2)C(=O)c2ccccc2C1=O)c1ccccc1 (configuration not stated)	C8 TRAIL sens 52, CF NFkB block 79 | Mdm2 MdmX conf 93
CC(CCc1ccccc1)NC(=O)COC(=O)c1ccc([N+](=O)[O-])cc1 (configuration not stated)	none (no result: PPC-1+TRAIL kill)
COc1ccccc1CNc1ncc(-c2ccc(F)cc2)n1C	none (no result: PPC-1+TRAIL kill)
Cc1c(Cl)sn(-c2ccc(Cl)cc2)c1=O	KKLEB tox -90, HIF-2a block 48, CF NFkB block 79 | Mdm2 MdmX conf 102
Cc1ccc(/C=C2\SC(=S)N(CC(=O)Nc3cccnc3)C2=O)cc1	none
COC(=O)c1cc(=O)n(CCc2ccc(OC)c(OC)c2)c(=Nc2ccc(F)c(Cl)c2)s1	HIF-2a block 75 | HIF-2a conf inactive | HIF-1a counter 96
COc1cc2ccccc2nn1	none
C#CCn1c(S(=O)(=O)Cc2ccc(F)cc2)nc(-c2ccccc2)c1-c1ccccc1	none | Mdm2 MdmX conf 101
Oc1ccc(C[C@H]2CN([C@@H](Cc3ccccc3)CN3CCCC3CN3C(=S)NC[C@@H]3Cc3ccccc3)C(=S)N2CC2CCCCC2)cc1 (some centres not stated)	none (no result: KKLEB tox, PPC-1+TRAIL kill, CF NFkB block)
CC1CCC(C(C)C)C(OC(=O)Cn2c(-c3ccc(Br)cc3)[n+](C)c3ccccc32)C1 (configuration not stated)	KKLEB tox -57!, CF NFkB block 54 | Mdm2 MdmX conf 103
CN1CCC(NCCC(c2ccc(F)cc2)c2ccc(Cl)cc2)CC1 (configuration not stated)	none (no result: PPC-1+TRAIL kill) | Mdm2 MdmX conf 103
COc1ccc(C(=O)/C=C/C(=O)N(CC(=O)NC2CCCCC2)Cc2ccccc2OC)c(O)c1	KKLEB tox -63, HIF-2a block 81, CF NFkB block 87 | HIF-2a conf 89 | HIF-1a counter 105
O=C(/C=C/c1cccc(F)c1)N1CCN(c2ccccn2)CC1	none
Cc1noc(C)c1CSCC(=O)N(CC(C)C)c1c(N)n(Cc2ccccc2)c(=O)[nH]c1=O	none (no result: PPC-1+TRAIL kill)
CCOCCCNC(=O)/C(C#N)=C/c1ccc(Cl)c([N+](=O)[O-])c1	HIF-2a block 92 | HIF-2a conf inactive | HIF-1a counter 102
COc1ccc(-c2noc(=O)n2Cc2ccccc2F)cc1	none (no result: PPC-1+TRAIL kill)
CCOC(=O)CN1C(=O)S/C(=C/c2cc(C)n(-c3ccccn3)c2C)C1=O	none
Cc1ccc(N2Cc3ccccc3C2=S)cc1	HIF-2a block 84 | HIF-2a conf inactive | HIF-1a counter inactive
CCOc1ccc(-c2c(C#N)c(N)nc3sc(C(=O)c4ccccc4)c(N)c23)cc1	HIF-2a block 71.8 | HIF-2a conf inactive | HIF-1a counter 63.4
COc1ccc(C/C(N)=N/OC(=O)c2cccc([N+](=O)[O-])c2)cc1	none
CC(C)(C)C(=O)/C(=C/c1ccc(Cl)cc1)n1cncn1	HIF-2a block 93 (no result: PPC-1+TRAIL kill) | HIF-2a conf 88 | HIF-1a counter 98
Cc1nc(SC(C)C(=O)NCC2CCCO2)c2cc(-c3ccccc3)sc2n1 (configuration not stated)	none (no result: PPC-1+TRAIL kill) | Mdm2 MdmX conf 101
C#CNC(=O)C1(CC=C)CCNCC1	none (no result: PPC-1+TRAIL kill)
NC(=O)C1CC(=O)N(c2ccc(OCc3c(Cl)cccc3Cl)cc2)C1 (configuration not stated)	none
COC(=O)c1cn(C(=O)c2cc(Br)ccc2Cl)c2ccccc12	none (no result: PPC-1+TRAIL kill)
O=C(Nc1ccncc1)c1ccc(Cl)c(S(=O)(=O)N2CCc3ccccc32)c1	HIF-2a block 50 (no result: PPC-1+TRAIL kill) | HIF-2a conf inactive | HIF-1a counter inactive
Cc1ccc(NC(=O)CCN2CCN(CCO)CC2)cc1	none (no result: PPC-1+TRAIL kill)
CC(=O)c1sc(NC(=O)C2CC(=O)N(Cc3ccccc3)C2)nc1-c1ccccc1 (configuration not stated)	HIF-2a block 41 (no result: PPC-1+TRAIL kill) | HIF-2a conf inactive | HIF-1a counter inactive
COc1ccc(C(=O)NCCS(=O)(=O)N(C)Cc2ccccc2)cc1	none (no result: PPC-1+TRAIL kill)
CC(CCc1ccccc1)NC(=O)COC(=O)c1ccc(S(C)(=O)=O)c([N+](=O)[O-])c1 (configuration not stated)	KKLEB tox -63.8, HIF-2a block 50.5, CF NFkB block 91.4 | Mdm2 MdmX conf 102.5 | HIF-2a conf inactive | HIF-1a counter 96.8
CCc1ccc([C@@H]2CC=C(C(=O)O)[C@H](c3ccc(F)cc3)N2S(=O)(=O)c2ccc(C)cc2)cc1	none (no result: PPC-1+TRAIL kill)
O=[N+]([O-])c1ccccc1S(=O)(=O)N1CCSCC1	none (no result: PPC-1+TRAIL kill)
O=C(CCl)Nc1cccc(S(=O)(=O)N2CCCCCC2)c1	HIF-2a block 46 | HIF-2a conf inactive | HIF-1a counter 67
NC(=O)c1c(NC(=O)C(=O)N2CCOCC2)sc2c1CCCC2	none (no result: PPC-1+TRAIL kill)
Cc1cccc(Nc2nc(N)nc(CCl)n2)c1C	C8 TRAIL sens 94, KKLEB tox -85, CF NFkB block 100 | Mdm2 MdmX conf 103
CCC(C)(C)c1nnc(NC(=O)CCC2CCCCC2)s1	none (no result: PPC-1+TRAIL kill)
COCC(C)NS(=O)(=O)c1ccc(C(=O)NC(Cc2ccccc2)c2ccccc2)cc1 (configuration not stated)	none (no result: PPC-1+TRAIL kill)
COC(=O)c1cc(=O)n(Cc2ccco2)c(=Nc2ccc(F)cc2)s1	HIF-2a block 49 | HIF-2a conf 60 | HIF-1a counter 97
